Experimental data reported in PubChem BioAssay (EPA / NIEHS).
The source made the active and inactive calls. Rule for the calls: active = hit-call score of the fitted dose curve at least 0.9, where 1 is the maximum; inactive = score below 0.9.

assay: CCTE_Harrill_HTTr_Apoptosis_MCF7: CCTE's 6-hour Apoptosis Assessment for the High-Throughput Transcriptomics (HTTr) Platform, in MCF-7 cells cultured in DMEM + 10% fetal bovine serum, Harrill Lab (AID 2284011)
Excerpt: This is a cell-based assay that evaluates apoptosis using high content imaging to evaluate activation of caspase-3/7 using the CellEvent Caspase 3/7 Green detection reagent in 384-well format.One of seven assay components measured from the CCTE_Harrill_HTTr_Apoptosis assay. This was part of a full screening experiment. This is a cell-based assay that evaluates apoptosis in MCF-7 cells cultured in DMEM + 10% fetal bovine serum. High content imaging is used to evaluate activation of caspase-3/7 using the CellEvent Caspase 3/7 Green detection reagent. Measurements are taken at 6 hours after chemical dosing in 384-well format.The assay component endpoint CCTE_Harrill_HTTr_Apoptosis_MCF7 was analyzed with bidirectional fitting relation to DMSO as the negative control and baseline of activity. Using a type of viability reporter, gain-of-signal activity can be used to evaluate activation of caspase-3/7 using the CellEvent Caspase 3/7 Green detection reagent to understand changes in apoptosis. To generalize the intended target to other relatable targets, this assay endpoint is annotated to cell cycle, where the subfamily is apoptosis.
Chemicals were tested in MCF7 cells in an eight point dilution series with a six hour exposure duration.

outcome, inactive:
O=C(Oc1ccccc1)c1cccc(C(=O)Oc2ccccc2)c1
O=C(NS(=O)(=O)/C=C/c1cccs1)c1ccc(F)cc1Br
CCc1cc(C2=C(C(=O)O)N(c3ccccc3C(F)(F)F)S(=O)(=O)c3ccccc32)cc2c1OCO2
O=C1c2c(O)cccc2Cc2cccc(O)c21
Cc1ccc(C(C)(C)C)c(O)c1
O=C1OC(c2ccc(O)cc2)(c2ccc(O)cc2)c2ccccc21
CC(=O)O[C@]1(C(C)=O)CC[C@H]2[C@@H]3C=C(Cl)C4=CC(=O)[C@@H]5C[C@@H]5[C@]4(C)[C@H]3CC[C@@]21C
O=C(O)CC(O)(CC(=O)O)C(=O)O
CC(C)(O)c1ccc(CNC(=O)c2cccnc2Oc2ccc(F)cc2)cc1
Cn1cnc2c1c(=O)[nH]c(=O)n2C
CN(C)C(=O)NC1(c2ccccc2)CCN(CC[C@@]2(c3ccc(F)c(F)c3)CN(C(=O)c3ccccc3)CCO2)CC1
CC1(C)C(=O)NC(=O)N1CO
CN(C)CCCN(C)CCCN(C)C
CCCCC(CC)CO (stereo not given)
CCCCCCC(C=O)=Cc1ccccc1
C=CCCCCCCCCCCCC
CC(C)(C)c1ccccc1
COc1ccc(C(=O)Nc2nc3ccccc3c(NCc3ccccc3)c2C#N)cc1
O=C(O)c1[nH]n(-c2ccc(S(=O)(=O)O)cc2)c(=O)c1N=Nc1ccc(S(=O)(=O)O)cc1
Cc1ccc(-c2cc(C(F)(F)F)nn2-c2ccc(S(N)(=O)=O)cc2)cc1
CC(=O)OC1CC(C)OC(C)O1 (stereo not given)
CSc1ccc(Oc2ccc(S(N)(=O)=O)cc2CN(C)C)cc1C
Cc1cc(Cc2ccc(N)c(C)c2)ccc1N
COC(=O)CCC(=O)OC
O=C1NC(=O)C(c2ccccc2)(c2ccccc2)N1
S=c1[nH]c2ccccc2s1
COc1ccc(OC(F)(F)F)cc1CN[C@H]1CCCN[C@H]1c1ccccc1
O=[Si]=O
Oc1ccccc1O
CC(C)OC(=O)C(C)(C)Oc1ccc(C(=O)c2ccc(Cl)cc2)cc1
CCc1nc(N)nc(N)c1-c1ccc(Cl)cc1
C/C=C/c1ccc(OC)cc1
CC(C)NCC(O)c1ccc(O)c(O)c1 (stereo not given)
CCOCCOCCO
CS(=O)(=O)c1ccc([C@@H](C[C@H]2CCC(=O)C2)C(=O)Nc2cnccn2)cc1Cl
CCCCC(CC)COP(=O)(OCC(CC)CCCC)OCC(CC)CCCC (stereo not given)
CCN(CC)CCOc1ccc(C(=C(Cl)c2ccccc2)c2ccccc2)cc1
NCCOCCOCCN
C#CC(O)C(CC)CCCC (stereo not given)
CC(C)COC(=O)CCCCC(=O)OCC(C)C
